The whole screen tested about 200,000 compounds, of which about 4,500 (2.2%) were called active. Not shown: some 12% with an inconclusive outcome. What follows is part of a selection rich in actives, with near analogues and random picks from the rest. Values without a mark were called inactive. The call rests on the fitted dose curve; in most records, active means well fitted inhibition curve with a large enough effect; inconclusive means small, poorly fitted or top-dose-only effect, or effect the other way; inactive means flat fitted curve, though single readings scatter.
biological target: Cruzipain (Trypanosoma cruzi) (UniProt P25779); assay: qHTS Assay for Promiscuous and Specific Inhibitors of Cruzain (without detergent); settings: purified cruzain, Z-FR-AMC fluorescence, no detergent; further: nearly all actives have a fitted effect of over 40% in size;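 on max response, negative = inhibition: plate controls were enzyme without inhibitor for no effect and buffer without enzyme for full effect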
Sequence (P25779 123-467 limits assumed): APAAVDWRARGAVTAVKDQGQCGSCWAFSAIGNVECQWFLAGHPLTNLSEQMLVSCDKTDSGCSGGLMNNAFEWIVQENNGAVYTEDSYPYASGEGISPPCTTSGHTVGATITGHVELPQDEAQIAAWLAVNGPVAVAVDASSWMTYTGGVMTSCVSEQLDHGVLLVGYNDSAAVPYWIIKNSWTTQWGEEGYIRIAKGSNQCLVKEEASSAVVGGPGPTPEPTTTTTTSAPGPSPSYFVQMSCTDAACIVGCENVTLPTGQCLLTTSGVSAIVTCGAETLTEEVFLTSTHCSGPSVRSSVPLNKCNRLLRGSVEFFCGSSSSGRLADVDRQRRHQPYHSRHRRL
Procedure, shortened: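 Detergent-free condition (0.00005% Triton X-100) in acetate buffer pH 5.5 with DTT. 1.5 nM enzyme and compound were pre-mixed 15 min, then 2 uM Z-FR-AMC substrate added; reaction progress from fluorescence change between first and third reads (60 s).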
Potency means the concentration at half of the fitted maximal effect.

| Compound | max response, negative = inhibition [%] | Potency |
| --- | --- | --- |
| COCCNC(=O)CSc1c(C)cnc2c1c(=O)n(C)c(=O)n2C | 7.18 | – |
| COc1ccc(N(C)C(=O)CCS(=O)(=O)c2cccc3nsnc23)cc1 | -4.91 | – |
| Cc1cc(F)ccc1NC1(c2ccccc2)C(=O)c2ccccc2C1=O | -5.27 | – |
| Cc1nn(Cc2ccc(F)cc2)c(C)c1NC(=O)c1cc(CC(C)C)on1 | 2.49 | – |
| O=C(NCc1ccco1)c1cc2sccc2n1Cc1ccc(F)cc1 | -11.7 | – |
| COc1ccc(C(=O)NNS(=O)(=O)c2ccc(C)cc2)cc1 | -9.3 | – |
| CCCc1nnc(NC(=O)c2cccs2)s1 | 0.875 | – |
| Cc1ccccc1CN1C(=O)c2ccccc2Sc2ccc(C(=O)NCCCN3CCOCC3)cc21 | -3.52 | – |
| CCOCCn1ccc2c(OCC(=O)NCc3ccc(C)cc3)cccc2c1=O | 4.16 | – |
| COc1ccc(C2CC(c3cccs3)=NN2C(=O)COC(=O)c2cc3ccccc3cc2O)cc1OC (stereo unspecified) | – | 12.6 µM (active) |
| Cc1cnc(NC(=O)CSc2nnc(-c3ccc(Cl)cc3Cl)n2N)s1 | -2.62 | – |
| COc1cccc2cc(-c3nc(Cl)c4c5c(sc4n3)CC(C)CC5)c(=O)oc12 (stereo unspecified) | -8.92 | – |
| CCC(=O)N1CCc2cc(S(=O)(=O)NC(C(=O)Nc3ccc(C(C)=O)cc3)C(C)C)ccc21 (stereo unspecified) | -5.8 | – |
| N#Cc1nc(N)nc(N(c2ccccc2)c2ccccc2)n1 | – | 1.58 µM (active) |
| COc1ccc(NC(=O)c2ccc(OC)cc2)cc1 | -1.58 | – |
| O=C(Nc1nnc(S(=O)(=O)N2CCCCCC2)s1)c1cccc(Br)c1 | 6.01 | – |
| O=C1OCCN1C(=O)[C@H]1[C@H](c2ccc(F)cc2)C(c2ccccc2)=NN1c1ccc(Br)cc1 | – | 22.4 µM (active) |
| CC(C)(C)c1ccc(OCC(=O)N2CCC(c3nc4ccccc4s3)CC2)cc1 | -14.4 | – |
| O=C(Nc1c(C(=O)N2CCN(c3ccc(F)cc3)CC2)oc2ccccc12)c1ccco1 | -12.7 | – |
| CC(=O)Nc1ccc(S(=O)(=O)N2CCN(c3ccccc3)CC2)cc1 | 4.93 | – |
| FC(F)(F)c1cc(-c2cccs2)nc(NCc2ccco2)n1 | -1.04 | – |
| COCCn1c(SCC(=O)Nc2ccc3c(c2)CCC3)nc2ccccc2c1=O | 7.57 | – |

| Compound | max response, negative = inhibition [%] | Potency |
| --- | --- | --- |
| COc1ccc(NC(=O)c2ccc3oc(=O)c(S(=O)(=O)c4ccc(F)cc4)cc3c2)c(OC)c1 | -3.78 | – |
| COc1ccccc1/C=C/c1nc(C#N)c(NC(C)c2ccccc2)o1 (stereo unspecified) | -27.6 | – |
| Cc1cc(C)c2oc(-c3cccc(NC(=O)c4cccc(F)c4)c3C)nc2c1 | -10.4 | – |
| O=C(Cn1nc(Cc2cccnc2)c2ccccc2c1=O)N1CCN(c2ccccc2F)CC1 | -3.19 | – |
| Cc1ccc(S(=O)(=O)c2c(COC(=O)c3cccc(Cl)c3)c(-c3ccccc3)nn2C)cc1 | – | 25.1 µM (active) |
| Cc1ccc2nc(/C(C#N)=C/c3ccc(-c4ccc(C(=O)OC(C)C)cc4)o3)[nH]c2c1 | – | 12.6 µM (active) |
| Cc1c(C)n(Cc2ccc(Cl)cc2)c2ccc(C(=O)N3CCN(c4ccccc4F)CC3)cc12 | – | 12.6 µM (active) |
| Cc1cc2[nH]ncc2cc1NC(=S)NC(=O)c1ccccc1 | 0.868 | – |
| CCCC12CN3CC(CCC)(CN(C1)C3c1c[nH]c3ccc(OC)cc13)C2=O (stereo unspecified) | 15.7 | – |
| C=CCN(CC=C)S(=O)(=O)c1ccc(C(=O)Nc2nc3c(s2)CCc2ccccc2-3)cc1 | – | 10 µM (active) |
| CC(C)CC(=O)Nc1cc(C(F)(F)F)ccc1N1CCOCC1 | -0.397 | – |
| CC1CCCN(c2csc3ccc(F)cc3c2=O)C1 (stereo unspecified) | 1.1 | – |
| O=C(c1ccccc1F)N1CCC(c2nc3c(nnn3Cc3cccc(F)c3)c(=O)[nH]2)CC1 | -6.41 | – |
| CCCCCn1c(=O)[nH]c2cc(C(=O)NCCN(C)CCCC)ccc2c1=O | 2.28 | – |
| Cc1ccc(C)c(OCC(=O)Nc2sc3c(c2C#N)CCCC3)c1C | -0.311 | – |
| CC(C)(C)n1nnnc1C(c1ccc(Cl)cc1)N1CCSCC1 (stereo unspecified) | -17.6 | – |
| CCN(c1ccccc1)S(=O)(=O)c1ccc(C(=O)Nc2nccs2)cc1 | 0.885 | – |
| N#Cc1ccc(-c2ccc(F)cc2)nc1Sc1ccccc1 | -27.2 | – |
| Cc1ccc2c(c1)c1c(c(=O)n(-c3ccccc3)c(=O)n1CC(=O)c1ccc(Cl)cc1)n2C | 12.5 | – |
| COc1ccccc1NC(=O)CSC1=Nc2ccccc2C2=NC(CC(=O)NCc3cccs3)C(=O)N12 (stereo unspecified) | -5.88 | – |
| COc1ccc(C2CC(c3ccccc3)=NN2C(=O)CSc2nccc(=O)[nH]2)cc1 (stereo unspecified) | -19 | – |
| Cc1ccc(-c2nnc(Nc3ccc(OCC(N)=O)cc3)c3ccccc23)cc1S(=O)(=O)NCC1CCCO1 (stereo unspecified) | 7.01 | – |

| Compound | max response, negative = inhibition [%] | Potency |
| --- | --- | --- |
| Cc1ccc(CN2CCCn3nc(C(=O)NCc4ccccc4Cl)cc3C2=O)cc1 | 12.6 | – |
| Clc1ccccc1CSc1nncn2c1cc1occc12 | -9.48 | – |
| N#Cc1ccccc1Cn1cnc2nc3c(cc2c1=O)CCCC3 | 2.69 | – |
| COc1ccc(-c2nn(-c3ccccc3)cc2/C=N/Nc2ccccn2)cc1OC | 18.4 | – |
| CCN(CCCNC(=O)c1cc2cc3cc(OC)ccc3nc2s1)c1ccccc1 | 0.913 | – |
| CC(=O)c1c(O)c(C)c(O)c(Cc2c(O)c3c(c(C(=O)/C=C\c4ccccc4)c2O)OC(C)(C)C=C3)c1O | 23.6 | – |
| C=CCNc1nnc(C)c2ccccc12 | -10.1 | – |
| Cc1ccc(C)c(N2CCN(S(=O)(=O)c3ccc4c(c3)C(C(C)C)C(=O)N4)CC2)c1 (stereo unspecified) | -9.68 | – |
| CCC(=O)N1CCc2cc(S(=O)(=O)NCCC(=O)Nc3cccc(C)c3C)ccc21 | -1.54 | – |
| CCOC(=O)c1c(SCC(=O)Nc2cccc(C)c2C)nc(=O)[nH]c1C | 4.55 | – |
| Cc1csc(NC(=O)c2ccc(-c3ccc(Cl)cc3Cl)o2)n1 | – | 10 µM (active) |
| Cc1cc(C(=O)Nc2ccccc2N2CCOCC2)c2ccccc2n1 | 4.56 | – |
| O=C(/C=C/c1ccccc1)Nc1nnc(SCC(=O)c2ccc3ccccc3c2)s1 | – | 6.31 µM (active) |
| CCNc1ncc2ncc(=O)n(CCc3ccccc3)c2n1 | 5.65 | – |
| Cc1nn(-c2ccccn2)c2c1C(c1ccncc1)C1=C(CC(C)(C)CC1=O)N2 (stereo unspecified) | -9 | – |
| COc1ccc(-c2c(C)cc3oc(=O)cc(-c4ccccc4)c3c2C)cc1F | – | 39.8 µM (active) |
| COc1ccc(-c2nc3c4ccccc4n(CC(=O)Nc4ccc(C(C)=O)cc4)c(=O)n3n2)cc1 | 12.6 | – |
| CCn1c2ccccc2c2cc(NC(=O)COC(=O)c3cc(S(=O)(=O)N4CCCCC4)ccc3Cl)ccc21 | – | 6.31 µM (active) |
| Cc1ccccc1OCc1nnc(SCC(=O)N2c3ccccc3Sc3ccc(Cl)cc32)o1 | – | 12.6 µM (active) |
| O=C(NCCc1ccccc1)c1ccc(OCCOc2ccccc2)cc1 | – | 20 µM (active) |
| Cc1ccc(N=C2NC(=O)/C(=C/C=C/c3ccco3)S2)cc1C | -3.89 | – |
| CCOc1ccccc1NC(=O)CCc1ccc(C)o1 | 8.1 | – |

| Compound | max response, negative = inhibition [%] | Potency |
| --- | --- | --- |
| CN(C(=O)c1ccc2c(c1)N(Cc1cccc(Cl)c1)C(=O)c1ccccc1S2=O)C1CCCCC1 (stereo unspecified) | -3.62 | – |
| Cc1ccc(N2CC(C(=O)Nc3ccc(N(C)C)cc3)CC2=O)cc1Cl (stereo unspecified) | -3.38 | – |
| Cc1cccc(NC(=O)Cn2c(=O)n(CCC(C)C)c(=O)c3cccnc32)c1 | -11.5 | – |
| COc1ccc(S(=O)(=O)c2c(Nc3cccc(Cl)c3)sc(C(=O)c3ccccc3)c2N)cc1 | – | 3.98 µM (active) |
| CCOC(=O)c1sc(=S)n(-c2cccc(OC)c2)c1N | -7.85 | – |
| Cc1nn(C)cc1C(=O)NNC(=S)Nc1ccc(Cl)cc1 | -0.36 | – |
| COc1ccc(CCNC(=O)CCCCn2c(=O)c3ccccc3n(Cc3ccccc3)c2=O)cc1OC | -0.815 | – |
| O=C(NC1=NCCS1)[C@H](Cc1ccccc1)N1C(=O)c2ccccc2C1=O | -18.4 | – |
| COc1ccccc1NC(=O)c1oc2ccccc2c1NC(=O)C(C)C | -10.9 | – |
| COc1ccc(N2CCN(C3=NS(=O)(=O)C(c4cccc(Br)c4)=C3C)CC2)cc1 | -1.42 | – |
| COc1cc(OC)c(NC(=O)c2c3c(nn2C)-c2ccccc2SC3)cc1Cl | -6.8 | – |
| Cc1cc(C)c(NC(=O)Cn2c(SCC(=O)NCc3ccccc3)nc3ccccc32)c(C)c1 | 7.19 | – |
| Cc1ccc2c(=O)cc(C(=O)Nc3sc4c(c3C(=O)NCc3cccnc3)CCCC4)oc2c1 | -7.89 | – |
| COc1ccc(S(=O)(=O)c2c(Nc3ccc(C)cc3)sc(C(=O)c3ccc(C)cc3)c2N)cc1 | – | 5.01 µM (active) |
| Cc1ccc(NC(=O)CSc2nc3ccccc3c3nc(CCn4cncc4C)nn23)cc1F | 6.2 | – |
| O=C(Cn1ncn2nc(-c3cccs3)cc2c1=O)NCc1cccc(Br)c1 | -9.74 | – |
| Cc1cccc(CNC(=O)c2cnc3sc(N4CCCCC4)nn3c2=O)c1 | 13.2 | – |
| O=c1c(O)c(Br)ccc2c(Br)c(O)c(O)c(O)c12 | -27.1 | – |
| COc1ccc2ncc3c(-c4ccc(C)c(C)c4)nn(CC(=O)NC4CCCC4)c3c2c1 | 1.87 | – |
| COc1ccc(C(CC(=O)O)NC(=O)Cc2ccccc2)cc1 (stereo unspecified) | 10.2 | – |
